Source: PubChem BioAssay
Shown are actives, neighbours in structure and some others; about 20% of the full set was active somewhere.
Cycloheximide cs – Cycloheximide Counterscreen for Small Molecule Inhibitors of Shiga Toxin. max response, %. cell reporter, cycloheximide protein synthesis inhibition counterscreen. AID 2314, 2010. 300,000 tested, 12% active; in the data active means max response mostly above about 13%, no sharp cut-off; inactive means mostly below about 14%; further: read at 38.3 µM for the half of the compounds with a filed dose; 0% is about no effect
Pf growth 48h – Primary qHTS for delayed death inhibitors of the malarial parasite plastid, 48 hour incubation. P. falciparum luciferase growth in erythrocytes, 48 h. 310,000 tested, 5.9% active. Potency, µM (series often up to 28.7 µM), for inactives: at the highest dose activity change, negative = inhibition, usual class: inhibitors. AID 504832, 2011; further: potency means the concentration at half of the fitted maximal effect; on the % scale 0 is the no-effect control and ±100 the full control effect
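Erythrocytes infected with P. falciparum carrying an integrated firefly luciferase reporter (2% hematocrit, 0.1% parasitemia final) were exposed to compounds in RPMI 1640 with 0.5% Albumax at 37 C, 5% CO2. Growth inhibition was scored as reduced luminescence.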
Shiga inhibitor – A qHTS for Small Molecule Inhibitors of Shiga Toxin | 290,000 tested, 9.2% active | Vero cells, Shiga toxin protein synthesis inhibition reporter | inhibition, % at 38.7 µM; in the data active means inhibition mostly above about 28%, no sharp cut-off; inactive means mostly below about 43%; further: 0% is about no effect
Pf growth 96h – Primary qHTS for delayed death inhibitors of the malarial parasite plastid, 96 hour incubation. 320,000 tested, 6.9% active. Potency, µM (top dose mostly 28.7 µM), for the others: at the top dose activity change, negative = inhibition, usual class: inhibitors. AID 504834, 2011. P. falciparum luciferase reporter growth, 96 h; further: potency means the concentration at half of the fitted maximal effect; on the % scale 0 is the no-effect control and ±100 the full control effect
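Two-generation exposure (96 h) targets delayed-death phenotype. Reporter parasites carrying integrated firefly luciferase, in red cells at 2% hematocrit and 0.05% parasitemia final, kept at 37 C, 5% CO2; luminescence loss indicates inhibition.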
HCMV antiviral – qHTS Assay for inhibitors of the human cytomegalovirus (HCMV) | HFF cells, HCMV-luciferase reporter, 72 h; active compounds read low | activity change, negative = inhibition, % at 57.5 µM | 410,000 tested, 4.5% active | AID 1259415, 2018; in the data active means activity change below about -60%; inconclusive means no clear call, values can overlap the other calls; inactive means above about -39%; further: on the % scale 0 is the no-effect control and ±100 the full control effect
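After 16 h attachment at 37C, HFF cells received test compound and HCMV-luciferase (1 PFU/cell); reporter luminescence read 72 h later, data normalized against buffer-only and known inhibitor Salinomycin.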
* marks the source's active call; other numbers are inactive results; [ ] = dose if it differs, or a comment. Unless noted, the call rests on the fitted dose curve; in most records, active means well fitted inhibition curve with a large enough effect; inconclusive means small, poorly fitted or top-dose-only effect, or another doubt; inactive means no such curve, though single readings can be large or run the other way.

For CCc1ccccc1NC(=O)CSc1nnc(-c2nonc2NC(C)=O)n1C the results were HCMV antiviral 9.
`Cc1nn(C)c2c1c(-c1ccccc1)cc(=O)n2Cc1ccc(F)cc1Cl` gave HCMV antiviral 0.
Screening O=C(CCNS(=O)(=O)c1ccc(Br)s1)NC1CCCC1 returned Cycloheximide cs -2, Pf growth 48h inconclusive, Shiga inhibitor -9, Pf growth 96h 10µM* and HCMV antiviral 2.
Screening C#CCOCCOCCOCCNc1nc(N2CCN(C(=O)[C@H]([C@@H](C)CC)n3cc([C@@H](N)CC(C)C)nn3)CC2)nc(N2CCN(C(=O)[C@H](Cc3ccc(O)cc3)n3cc([C@@H](N)C(C)CC)nn3)CC2)n1 (stereo partly specified) returned Cycloheximide cs -3, Pf growth 48h 5.2µM*, Shiga inhibitor -22, Pf growth 96h 5.2µM* and HCMV antiviral -8.
`CCC1=C(OC(=O)N(CC)CC)N2C(=O)OC(=NCC3CC3)[C@]2(C)[C@H]2C1=CC[C@H]1C(=O)NC(=O)[C@H]12` gave Cycloheximide cs -1, Pf growth 48h inconclusive, Shiga inhibitor -7, Pf growth 96h inconclusive and HCMV antiviral -28.
`CCN(CC)c1nc2ccccc2nc1C(=O)Nc1ccc(C(C)=O)cc1` gave HCMV antiviral -13.
`CCc1ccccc1NS(=O)(=O)c1ccc2c(c1)NC(=O)CC(=O)N2` gave Cycloheximide cs -1, Pf growth 48h -5%, Shiga inhibitor -2, Pf growth 96h 8% and HCMV antiviral -27.
For Cc1ccc(NC(=O)C(C)N2CCCc3ccccc32)cc1S(=O)(=O)N1CCOCC1 (stereo unspecified) the results were HCMV antiviral -6.
For Clc1ccccc1C(c1nnnn1Cc1ccco1)N1CCN(Cc2ccco2)CC1 (stereo unspecified) the results were Cycloheximide cs 5, Pf growth 48h 15µM*, Shiga inhibitor 36, Pf growth 96h 3% and HCMV antiviral 18.
O=c1oc2cc(O)ccc2c2ccccc12 was read as Cycloheximide cs -2, Shiga inhibitor -16, Pf growth 96h 3% and HCMV antiviral -20.
Screening COc1ccccc1NC(=O)c1ccc(S(=O)(=O)NCc2ccco2)cc1 returned Cycloheximide cs 38*, Pf growth 48h 10%, Shiga inhibitor 103*, Pf growth 96h -1% and HCMV antiviral 11.
Cn1c(=O)c2c(nc(SCC(=O)c3ccccc3F)n2C)n(C)c1=O was read as Cycloheximide cs 2, Pf growth 48h 52%, Shiga inhibitor -14 and Pf growth 96h 1.9µM*.
For C/C(CC(=O)Nc1ccccn1)=N\NC(=O)C(=O)Nc1ccccc1C the results were Cycloheximide cs 1, Pf growth 48h -4%, Shiga inhibitor -20, Pf growth 96h 1.9µM* and HCMV antiviral -39.
For CN(C)C(=O)c1ccc2c(c1[N+](=O)[O-])C(=O)c1ccccc1C2=O the results were Cycloheximide cs 13, Pf growth 48h 32%, Shiga inhibitor 36, Pf growth 96h inconclusive and HCMV antiviral 60.
`O=C(COC(=O)c1ccc(CO)cc1)c1ccc(S(=O)(=O)N2CCCCC2)cc1` gave Pf growth 48h inconclusive, Pf growth 96h inconclusive and HCMV antiviral -31.
CCOc1ccc(N=CC2=C(O)CC(C)(C)CC2=O)cc1 was read as Cycloheximide cs -3, Pf growth 48h 4%, Shiga inhibitor 189*, Pf growth 96h -22% and HCMV antiviral 14.
Cc1nn(CCC#N)c2nc(-c3ccccc3)cc(C(F)(F)F)c12 was read as Cycloheximide cs 6, Pf growth 48h 8%, Shiga inhibitor 9, Pf growth 96h 1%[5.75 µM] and HCMV antiviral -19.
CCOC(=O)CC1=NN(c2ccccc2)C(=O)/C1=C\c1ccc(N(C)C)cc1 was read as Cycloheximide cs -1, Pf growth 48h inconclusive, Shiga inhibitor 14, Pf growth 96h 5.9µM* and HCMV antiviral -16.
COc1cccc(CN2CCN(c3ccc(F)cc3)C2=O)c1 was read as Cycloheximide cs 34*, Pf growth 48h 34%, Shiga inhibitor 33, Pf growth 96h inconclusive and HCMV antiviral -31.
Screening Cc1ccc(S(=O)(=O)N2CCCCC2)cc1NC(=O)COC(=O)c1ccc(O)cc1 returned Cycloheximide cs -1, Pf growth 48h inconclusive, Shiga inhibitor -10, Pf growth 96h 0.23µM* and HCMV antiviral -4.
Screening NC(=O)c1ccsc1NC(=O)CSc1n[nH]c(N)n1 returned HCMV antiviral -8.
Screening CCc1cc2c(=O)[nH]c(-c3ccccn3)nc2s1 returned Cycloheximide cs 89*, Pf growth 48h inconclusive, Shiga inhibitor 126*, Pf growth 96h 3.3µM* and HCMV antiviral -101*.
For COc1ccc(-c2csc(-c3ccc(O)cc3)n2)cc1 the results were Cycloheximide cs 52*, Pf growth 48h 69%, Shiga inhibitor 73*, Pf growth 96h 3% and HCMV antiviral -24.
c1csc(CSc2nc3ccccc3s2)c1 was read as Cycloheximide cs 34*, Pf growth 48h 171%, Shiga inhibitor 136*, Pf growth 96h inconclusive and HCMV antiviral 31.
`Cc1cc(C)n(CC(C)NCc2cn[nH]c2-c2ccc(C)c(C)c2)n1` (stereo unspecified) gave Cycloheximide cs -3, Pf growth 48h 8%, Shiga inhibitor 0, Pf growth 96h inconclusive and HCMV antiviral inconclusive.
Screening CCNC(=O)c1c(NC(=O)c2cc(=O)c3ccc(C)c(C)c3o2)sc2c1CCCC2 returned HCMV antiviral -8.
Screening COc1ccc(NC(=O)CSc2nnc(Cc3cccs3)n2C)cc1 returned Pf growth 48h inconclusive, Pf growth 96h -22% and HCMV antiviral -14.
For COc1ccc(C(=O)N/C(=C\c2ccco2)C(=O)NCc2ccco2)cc1 the results were Cycloheximide cs 6, Pf growth 48h -6%, Shiga inhibitor -6, Pf growth 96h -20% and HCMV antiviral -28.
OC(c1ccccc1)(c1ccccc1)c1ccn[nH]1 was read as Pf growth 48h inconclusive, Pf growth 96h 52% and HCMV antiviral 5.
For CC1(C)CC(=O)C2=C(C1)C(c1cn(-c3ccccc3)nc1-c1ccccc1)C(C#N)=C(N)O2 (stereo unspecified) the results were Cycloheximide cs 23*, Pf growth 48h inconclusive, Shiga inhibitor 2, Pf growth 96h -27% and HCMV antiviral -12.
`CC(C)(C)C(=O)CNCC(=O)C(C)(C)C` gave Cycloheximide cs -2, Pf growth 48h 19%, Shiga inhibitor -9, Pf growth 96h -14% and HCMV antiviral 8.
For O=C1C=CC(=O)N1CCCCCCN1C(=O)C=CC1=O the results were Cycloheximide cs -9, Pf growth 48h 9%, Shiga inhibitor -19, Pf growth 96h inconclusive and HCMV antiviral -102*.
`CC1CCCC(C)N1C(=O)COC(=O)/C=C/c1ccco1` (stereo unspecified) gave HCMV antiviral 17.
